Source: PubChem
DENV2 CPE rescue: inhibitors of DENV2 cytopathic effect. CPE inhibition, % at 9.99 µM. DENV2-infected cells, cytopathic effect rescue, plate reader. 350,000 compounds, 1.7% hits; in the data active = CPE inhibition above about 20%, passing the limit was not always enough; inconclusive = no clear call, values can overlap the other calls; tested in BHK-21 cells
PglD DTNB: PglD (C. jejuni) enzyme inhibition | purified PglD enzyme, DTNB colorimetric CoA detection | inhibition, % at 12.5 µM | 360,000 compounds, 0.098% hits; in the data active = inhibition above about 16%, passing the limit was not always enough; inconclusive = no clear call, values can overlap the other calls
Glyco luc inh: blocks N-linked glycosylation in D54 reporter cells; reporter increase, % at 12.5 µM; 360,000 compounds, 0.23% hits; D54 ERlucT glycosylation luciferase reporter, 24 h; percent of 100 nM tunicamycin response; AID 588692;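 active = mean luciferase reporter signal, scaled so untreated is 0 and the glycosylation-blocking control 100, at or above a set limit in every replicate; inconclusive = mean reaches the limit but not every replicate does; inactive = mean below the limit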;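 also: luciferase carries N-glycosylation sites so blocking glycosylation raises the light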
Rtt109 Vps75: C. albicans Rtt109 histone acetyltransferase inhibition | 330,000 compounds, 0.16% hits | inhibition, % at 34.9 µM | Q5AAJ8 | purified Rtt109/Vps75, ThioGlo CoA-SH fluorescence, 4 h;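 active = inhibition of at least 50% in every replicate; inconclusive = best replicate reaches 50% inhibition but some replicates fall short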
Target sequence (Q5AAJ8 whole entry, looked up): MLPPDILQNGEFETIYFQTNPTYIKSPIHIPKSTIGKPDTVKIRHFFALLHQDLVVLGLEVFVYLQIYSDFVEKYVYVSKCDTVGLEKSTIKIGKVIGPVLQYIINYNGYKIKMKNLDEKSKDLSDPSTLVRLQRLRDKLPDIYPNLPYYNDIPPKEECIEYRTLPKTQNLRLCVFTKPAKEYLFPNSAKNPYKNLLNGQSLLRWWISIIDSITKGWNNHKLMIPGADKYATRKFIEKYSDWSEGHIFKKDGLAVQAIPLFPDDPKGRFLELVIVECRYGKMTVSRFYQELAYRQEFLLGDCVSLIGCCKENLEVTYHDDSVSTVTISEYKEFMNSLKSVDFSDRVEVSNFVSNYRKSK
PglD confirm: confirmation of Campylobacter jejuni PglD acetyltransferase inhibitors; shares compounds with PglD DTNB; Purified C. jejuni PglD, DTNB absorbance 412 nm; inhibition, % at 20 µM; 320 tested, under 10 active;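 active = mean inhibition across replicates of at least 20% with every single replicate also at 20% or more; inconclusive = mean inhibition at least 20% but some replicate falls below 20%; inactive = mean inhibition under 20% and not all replicates reach it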;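 also: initial rate of CoA release by acetyl transfer from AcCoA to the UDP-4-amino sugar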
Of the large screens only hits and unclear results are named; the others gave an inactive call (follow-up assays come after a bar, where shown). Shown is part of a subset that was picked to be rich in hits.

O=C(NC[C@H]1[C@@H](c2ccccc2)[C@@H](CO)N1Cc1ccccc1)c1ccccn1	none (no result: PglD DTNB, Glyco luc inh, Rtt109 Vps75)
O=C(Cc1cccc(C(F)(F)F)c1)Nc1cccc(S(=O)(=O)N2CCCC2)c1	none
COc1ccc(S(=O)(=O)N2CCCC2)cc1Br	none
COc1ccc2c3c(n(C)c2c1)[C@H](CO)N(C(=O)c1ccccn1)CC31CCN(C(=O)c2ccccn2)CC1	none (no result: PglD DTNB, Glyco luc inh, Rtt109 Vps75)
O=C(N/N=C/c1ccc(F)cc1)c1sccc1OCc1ccc(F)cc1	Glyco luc inh inconclusive (no result: DENV2 CPE rescue)
O=[N+]([O-])c1cc(S(=O)(=O)C(F)(F)F)ccc1Sc1nc2ccccc2s1	none (no result: DENV2 CPE rescue)
CC(C)c1ccc(NC(=O)Nc2nc(C(N)c3ccccc3Cl)cs2)cc1 (centres undefined)	DENV2 CPE rescue 23 (no result: Rtt109 Vps75)
O=C1Cc2cc(S(=O)(=O)N3CCCCC3)ccc2N1	none
O=C(Nc1ccc(C(=O)N2CCOCC2)cc1)Nc1cccc(Cl)c1	PglD DTNB 24.6 (no result: DENV2 CPE rescue) | PglD confirm inactive
COc1ccc(-c2n[nH]c(=S)n2N)c(OC)c1	PglD DTNB 21 | PglD confirm inactive
CNC(=O)C[C@H]1CC[C@@H]2[C@H](COc3ccc(NC(=O)Nc4ccc(C)cc4)cc3C(=O)N2C)O1	none (no result: Glyco luc inh, Rtt109 Vps75)
CCc1ccc(/C=C2\SC(=S)N(CCCC(=O)Nc3cc(C)on3)C2=O)cc1	PglD DTNB 21 (no result: Rtt109 Vps75) | PglD confirm inactive
COc1ccc(C#Cc2ccc([C@@H]3[C@H](CO)N4C(=O)CN(C(=O)c5ccncc5)C[C@@H]34)cc2)cc1	none (no result: PglD DTNB, Glyco luc inh, Rtt109 Vps75)
C[C@@H]1CN([C@@H](C)CO)C(=O)c2cccc(NC(=O)c3nc4ccccc4s3)c2O[C@H]1CN(C)S(=O)(=O)c1ccc(F)cc1	none (no result: Glyco luc inh, Rtt109 Vps75)
Cn1c(CC(=O)Nc2ccccc2Cl)nnc1SCC(=O)Nc1nncs1	DENV2 CPE rescue inconclusive, PglD DTNB 25.7 | PglD confirm inactive
Cc1ccc2cc(C3CC(c4ccco4)=NN3C(=O)CCCC(=O)O)c(Cl)nc2c1 (centres undefined)	PglD DTNB 34 (no result: DENV2 CPE rescue) | PglD confirm inactive
CC(C)Oc1cc(F)ccc1-c1cc(C(=O)NCC2CCCCC2)[nH]n1	PglD DTNB 23 (no result: Rtt109 Vps75) | PglD confirm inactive
CN1CCN(C(=O)c2cc3c(c(-c4cccc(C5=CCCC5)c4)n2)[C@H](CCO)N([S@@](=O)C(C)(C)C)C3)CC1	none (no result: Glyco luc inh, Rtt109 Vps75)
CC(C)c1nc2ccc(NC(=O)C3CCCCC3)cc2[nH]1	PglD DTNB 33.6 (no result: DENV2 CPE rescue) | PglD confirm inactive
O=C(Nc1ccc(F)cc1)OCCN1CCN(Cc2ccccc2)CCC1=O	none (no result: DENV2 CPE rescue)
CC(=O)C1=C(O)C(=O)N(c2ccc(F)cc2)C1c1ccc(C)cc1 (centres undefined)	none
Cc1cccc(-n2c(N)cc(=O)[nH]c2=S)c1C	none (no result: DENV2 CPE rescue)
C[C@H]1CN([C@@H](C)CO)C(=O)c2cc(-c3ccc(F)cc3)cnc2O[C@@H]1CN(C)CC1CCCC1	none (no result: Glyco luc inh, Rtt109 Vps75)
COc1cccc(CNCCc2c[nH]c3ccccc23)c1OCc1ccc(F)cc1	PglD DTNB 26.3 (no result: DENV2 CPE rescue) | PglD confirm inactive
CO[C@@H]1CN(C)C(=O)c2cc(NC(C)=O)ccc2OC[C@H](C)N(C(=O)CC2CC2)C[C@H]1C	none (no result: Glyco luc inh, Rtt109 Vps75)
CCC(=O)Nc1ccccc1C(=O)OCC(=O)Nc1ccc(S(N)(=O)=O)cc1	PglD DTNB 30.8 (no result: DENV2 CPE rescue) | PglD confirm inactive
CCC(OC(=O)c1ccco1)C(=O)NCc1ccc2c(c1)OCO2 (centres undefined)	PglD DTNB 22.2 | PglD confirm inactive
O=C(NCCc1ccc(Cl)cc1)C1CCN(S(=O)(=O)c2cccs2)CC1	PglD DTNB 21 (no result: DENV2 CPE rescue) | PglD confirm inactive
Cc1noc(C)c1NC(=O)N(C)C[C@@H]1OCCCC[C@@H](C)Oc2ccc(NS(=O)(=O)c3ccccc3)cc2C(=O)N([C@H](C)CO)C[C@H]1C	none (no result: Glyco luc inh, Rtt109 Vps75)
CCOc1ccccc1N1CC(C(=O)NCCc2ccc(S(N)(=O)=O)cc2)CC1=O (centres undefined)	none (no result: DENV2 CPE rescue)
O=C(c1cc(-c2ccc(Cl)cc2)on1)N1CCOCC1	PglD DTNB 24 (no result: DENV2 CPE rescue) | PglD confirm inactive
C[C@@H]1CN([C@@H](C)CO)C(=O)Cc2cc(NC(=O)C3CCCCC3)ccc2O[C@@H]1CN(C)C(=O)Nc1ccc2c(c1)OCO2	none (no result: Glyco luc inh, Rtt109 Vps75)
c1nc(SSc2ncnc3nc[nH]c23)c2[nH]cnc2n1	Glyco luc inh 106.1 (no result: PglD DTNB)
CC(C)n1nc(Cc2cccc3ccccc23)c(C#N)c1N	PglD DTNB 88.7 | PglD confirm inactive
CC(=O)C1=C(O)C(=O)N(c2cccc(C(=O)O)c2)C1c1ccc(F)cc1 (centres undefined)	PglD DTNB 20.6 | PglD confirm inactive
CCOC(=O)c1sc(N(Cc2ccccc2)C(=O)CSc2ncn[nH]2)nc1C	PglD DTNB 21.5 (no result: DENV2 CPE rescue) | PglD confirm inactive
NCc1csc(Nc2cc(Oc3ccccc3)ncn2)n1	PglD DTNB 21.4 (no result: Rtt109 Vps75) | PglD confirm inactive
COc1ccc(C(CNc2ccc(S(C)(=O)=O)cc2[N+](=O)[O-])N(C)C)cc1OC (centres undefined)	PglD DTNB 23 | PglD confirm inactive
CC(C)C(=O)Nc1ccc2c(c1)C(=O)N(C)[C@@H]1CC[C@H](CC(=O)O)O[C@@H]1CO2	none (no result: Glyco luc inh, Rtt109 Vps75)
CCOC(=O)C1=C(C)N(c2ccccc2)C(=O)NC1c1cccc([N+](=O)[O-])c1 (centres undefined)	PglD DTNB 21 (no result: DENV2 CPE rescue) | PglD confirm inactive
Cc1noc(C)c1NC(=O)N(C)C[C@@H]1Oc2ccc(NS(=O)(=O)c3cccs3)cc2C(=O)N([C@H](C)CO)C[C@H]1C	none (no result: Glyco luc inh, Rtt109 Vps75)
CC(C)NC(=O)Nc1ccc2c(c1)CC(=O)N([C@H](C)CO)C[C@@H](C)[C@H](CN(C)Cc1ccc(C(=O)O)cc1)O2	DENV2 CPE rescue inconclusive (no result: Glyco luc inh, Rtt109 Vps75)
CCCC(=O)Nc1ccc2c(c1)OC[C@H](C)N(Cc1ccccc1)C[C@H](C)[C@H](OC)CN(C)C2=O	none (no result: Glyco luc inh, Rtt109 Vps75)
Cn1nc([N+](=O)[O-])nc1N1CCOCC1	PglD DTNB 21.3 (no result: DENV2 CPE rescue) | PglD confirm inactive
Cc1nc([N+](=O)[O-])c(Sc2nc3ccccc3n2C)n1Cc1ccccc1	PglD DTNB 29.9 | PglD confirm inactive
c1ccc2c(c1)oc1c(NCCN3CCOCC3)ncnc12	none (no result: DENV2 CPE rescue)
CCN(CC)S(=O)(=O)c1ccc(NS(=O)(=O)c2cccc(C)c2)cc1	PglD DTNB 25 (no result: DENV2 CPE rescue) | PglD confirm inactive
CCS(=O)(=O)N1CCCC(C(=O)NCCc2ccccc2)C1 (centres undefined)	none (no result: DENV2 CPE rescue, PglD DTNB)
O=C(OCC(=O)N1CCC(Cc2ccccc2)CC1)c1ccc(O)cc1	DENV2 CPE rescue inconclusive, PglD DTNB 23.6 (no result: Rtt109 Vps75) | PglD confirm inactive
COCC1CC(c2ccccc2)OC(c2ccc(NC(=O)CCCCCCC(=O)O)cc2)O1 (centres undefined)	none (no result: Glyco luc inh, Rtt109 Vps75)
O=C(c1ccccc1)N1CC[C@@H]2[C@H](CO)Nc3ccc(-c4ccc(F)cc4)cc3[C@@H]21	DENV2 CPE rescue 32 (no result: Glyco luc inh, Rtt109 Vps75)
CNC(=O)C[C@@H]1CC[C@@H]2[C@H](COc3ccc(NC(=O)Nc4c(C)noc4C)cc3C(=O)N2C)O1	none (no result: Glyco luc inh, Rtt109 Vps75)
CC(=O)NCC(=O)OCC(=O)c1ccc(Cl)cc1	PglD DTNB 25.9 (no result: Rtt109 Vps75) | PglD confirm inactive
O=C(NC1CC1)c1sc2ccccc2c1Cl	none
CCC(=O)Nc1ccc2c(c1)C(=O)N(C)C[C@@H](OC)[C@@H](C)CN(C(=O)NC(C)C)[C@H](C)CO2	none (no result: Glyco luc inh, Rtt109 Vps75)
O=C(COc1ccc(S(=O)(=O)N2CCCCC2)cc1)N1CCCCCC1	PglD DTNB 21 (no result: DENV2 CPE rescue) | PglD confirm inactive
